The supplement of paper PMC3334620
Over roughly 33,000 sequences, “E-score (-0.5 to 0.5)” has its median near -0.0059; the highest 2% begin near 0.26. For the sample, the highest values were picked, then their nearest neighbours and some sequences at random.

Biological target: T1, Cin5 (UniProt P40917)
T1 sequence: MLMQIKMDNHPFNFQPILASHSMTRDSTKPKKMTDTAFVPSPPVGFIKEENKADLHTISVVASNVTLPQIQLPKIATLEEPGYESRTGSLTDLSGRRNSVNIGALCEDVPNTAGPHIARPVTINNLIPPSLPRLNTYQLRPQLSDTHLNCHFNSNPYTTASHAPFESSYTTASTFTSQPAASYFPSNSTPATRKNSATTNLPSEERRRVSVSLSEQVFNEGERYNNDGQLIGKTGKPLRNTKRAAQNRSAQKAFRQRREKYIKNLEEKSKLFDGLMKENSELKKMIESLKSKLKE
Assay: PBM E-score (8-mer binding enrichment) (E-score (-0.5 to 0.5)); higher = stronger / more preferred TF binding
Details: protein concentration: 100 nM; construct: GST-full length
In short: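 Full-length yeast transcription factors or their DNA-binding domains, GST-tagged and expressed with PURExpress, were applied at about 100-200 nM to universal all-10-mer Agilent arrays. These arrays had been made double-stranded by primer extension on fresh or once-stripped slides. Detection used fluorescent anti-GST, normalisation used masliner, and E-scores for ungapped eight-base words pooled with reverse complements came from the Universal PBM Analysis Suite.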

Row | Sequence | PBM E-score
1 | GATCGTTA | 0.0193
2 | ATCTAATA | 0.19
3 | CTTATGTC | 0.219
4 | ACTAATTA | 0.228
5 | GTTAATAA | 0.186
6 | ACAAATTA | 0.269
7 | GCCGCGAC | -0.086
8 | AACCCGAT | 0.258
9 | GGCTGTCA | -0.21
10 | AACGCGAG | 0.0992
11 | AACGCCAA | -0.0074
12 | CATGGGGA | -0.0804
13 | CAAGTTAC | 0.104
14 | AAAGCAGA | 0.178
15 | GTACTCTA | -0.0538
16 | ACGCTAAC | 0.0232
17 | CTACTTCA | -0.0153
18 | GTGCAGGA | -0.0289
19 | AACGATAG | 0.0137
20 | CGATGACA | 0.0915
21 | ATCGGAAA | 0.0538
22 | ATTACCAC | 0.151
23 | ATGTTGTA | 0.263
24 | CCCGGAGG | -0.377
25 | CGCATCTA | 0.271

Row | Sequence | PBM E-score
26 | GCAGATAA | 0.0212
27 | ATGTCAGC | 0.272
28 | CAATATTG | 0.205
29 | ATCTAATG | -0.00795
30 | ACTACTAC | 0.00444
31 | CTGATTAA | 0.108
32 | GCAGCACA | 0.00715
33 | GTTATATA | 0.271
34 | ATTTTGTA | 0.286
35 | CAGGTACC | -0.324
36 | CCGAAAGC | -0.328
37 | AATCATAT | 0.193
38 | GGATGGCA | 0.27
39 | GCTAATAC | 0.153
40 | GTACGCAA | -0.0571
41 | GTAGATTA | 0.232
42 | ATATAAAC | 0.255
43 | CGGGGCAC | -0.242
44 | GAGAACAA | 0.269
45 | AAAGTGAT | -0.00439
46 | GATCGTAA | 0.116
47 | ACCACGAT | 0.161
48 | GCATTACA | 0.167
49 | GATCTCAA | 0.112
50 | ATTAACTC | 0.17

Row | Sequence | PBM E-score
51 | AACAGACA | 0.32
52 | CGATTTAG | 0.182
53 | CAAATATA | 0.166
54 | CGGCTTAG | -0.0489
55 | CAAGGTGA | -0.0314
56 | CAATTCCA | 0.0576
57 | CTCACATA | 0.164
58 | GTCTAGCA | -0.0616
59 | TACAAATA | 0.239
60 | AAGCCGCG | -0.0409
61 | CGCGATTC | 0.124
62 | AGATCATA | 0.186
63 | CTCATTAA | 0.175
64 | CAAGACCA | -0.0752
65 | TCTATTAA | 0.109
66 | GACTCTCC | -0.189
67 | ATATGCGG | 0.148
68 | GCGTTAAC | 0.00491
69 | CTCTTGGC | -0.112
70 | GAGCAGAA | -0.0414
71 | ATTTTACC | 0.237
72 | CGCATGAA | 0.116
73 | ACCCACAT | 0.0905
74 | CAAGTGAG | -0.036
75 | AAATTCCA | 0.295

Row | Sequence | PBM E-score
76 | ATCGATTA | 0.248
77 | GTACAGCA | -0.134
78 | ATAAGCGC | 0.188
79 | GGCTTACA | 0.332
80 | AAATATTG | 0.222
81 | ATTACGTG | 0.423
82 | TATAGTAA | 0.324
83 | ATGAATGA | 0.143
84 | ACATAAGC | 0.437
85 | AACCTAGG | -0.0368
86 | CCAAAATA | 0.113
87 | CGCGTCGA | 0.0758
88 | GTAAGCGA | 0.383
89 | AGACCCAG | -0.097
90 | AATATTGG | 0.154
91 | ACAACATA | 0.268
92 | AATTACCA | 0.187
93 | GTTTATTA | 0.215
94 | ATAACGTC | 0.0919
95 | AATACGTA | 0.313
96 | GTTACGTA | 0.305
97 | ATCTGGCC | -0.108
